Shown are actives, neighbours in structure and some others; about 2.4% of the full set was active somewhere.
zVAD death inh = blocks zVAD induced death of L929 cells; L929 zVAD necroptosis rescue, ATP luminescence, 24 h; with zVAD 60 µM; viability rescue, % at 10 µM; 220,000 compounds, 0.38% hits; AID 1377;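 active = activation, scaled between plate controls, above about 75%, limit read from the data; inactive = activation under that limit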;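 also: 0% = zVAD with DMSO and 100% = DMSO alone without zVAD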
PERK inh = inhibitors of human PERK kinase; Q9NZJ5; CHO PERK-DD fusion, SEAP luminescence translation reporter; 220,000 compounds, 0.17% hits; inhibition, % at 5.6 µM;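 active = inhibition above the mean inhibition of all tested compounds plus 3 SD, set separately per screening campaign, cut at about 2.9% in these data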;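 also: PERK kinase domain activated by AP20187 dimerizer at 100 nM; 0% = DMSO with dimerizer and 100% = rapamycin at 8.4 µM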
Target sequence (Q9NZJ5 whole entry, looked up, the tested form may be a part): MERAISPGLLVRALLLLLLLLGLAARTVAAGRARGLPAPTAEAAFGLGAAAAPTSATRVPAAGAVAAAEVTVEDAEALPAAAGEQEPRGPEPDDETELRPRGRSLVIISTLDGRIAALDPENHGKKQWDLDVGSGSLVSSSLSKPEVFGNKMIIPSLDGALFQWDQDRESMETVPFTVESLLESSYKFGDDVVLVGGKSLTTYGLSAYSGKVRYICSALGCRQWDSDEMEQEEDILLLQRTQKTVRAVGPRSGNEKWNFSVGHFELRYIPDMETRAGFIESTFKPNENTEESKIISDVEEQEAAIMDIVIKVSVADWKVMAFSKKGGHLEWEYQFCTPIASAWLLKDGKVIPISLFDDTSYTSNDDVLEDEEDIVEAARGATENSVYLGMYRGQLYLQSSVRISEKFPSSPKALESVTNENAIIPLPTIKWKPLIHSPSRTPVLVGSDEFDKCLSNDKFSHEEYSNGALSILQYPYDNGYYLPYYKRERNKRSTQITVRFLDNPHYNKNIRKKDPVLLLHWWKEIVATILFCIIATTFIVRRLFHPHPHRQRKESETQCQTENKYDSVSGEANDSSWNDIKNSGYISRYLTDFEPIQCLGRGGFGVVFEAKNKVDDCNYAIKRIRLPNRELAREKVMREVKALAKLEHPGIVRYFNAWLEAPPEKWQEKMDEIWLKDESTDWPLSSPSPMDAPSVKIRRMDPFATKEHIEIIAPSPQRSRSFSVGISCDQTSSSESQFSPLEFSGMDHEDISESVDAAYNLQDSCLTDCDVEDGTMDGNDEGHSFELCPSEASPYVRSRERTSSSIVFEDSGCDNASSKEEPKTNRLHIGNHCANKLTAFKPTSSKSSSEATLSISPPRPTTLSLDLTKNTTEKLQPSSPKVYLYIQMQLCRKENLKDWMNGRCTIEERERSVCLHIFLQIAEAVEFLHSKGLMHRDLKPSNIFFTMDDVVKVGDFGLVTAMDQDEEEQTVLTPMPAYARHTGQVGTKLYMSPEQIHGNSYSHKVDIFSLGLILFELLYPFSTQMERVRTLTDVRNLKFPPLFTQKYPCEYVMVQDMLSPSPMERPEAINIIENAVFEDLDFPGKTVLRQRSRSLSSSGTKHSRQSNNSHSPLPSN
DTT redox prof = compounds producing H2O2 with reducing agent – biochemical, NIH compound library profiling, artefact control for MLSCN library redox annotation, primary screen; DTT-dependent redox cycling H2O2, phenol red/HRP absorbance; 100% = 100 µM peroxide control, 0% = buffer; activation, % at 10 µM; 200,000 compounds, 0.03% hits; AID 878;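 active = activation of at least 50% relative to the plate's high and low controls in the primary single-dose screen; inactive = activation below 50%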;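 also: compound incubated with DTT at 0.8 mM final as the reducing agent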
WT yeast gro inh = growth inhibition of WT yeast, mitochondrial fusion screen; 190,000 compounds, 2.1% hits; mitochondrial fusion phenotypic screen, WT strain; AID 1362; inhibition, % at 10 µM; in the data active = inhibition above about 58%; tested in S. cerevisiae
TNF necrop inh = blocks TNF-alpha induced death of Jurkat FADD-/- cells. 220,000 compounds, 0.068% hits. activation (protection from cell death), % at 10 µM. AID 463075. Jurkat FADD-/- TNF necroptosis rescue, ATP luminescence, 24 h; 0 = TNF only, 100 = no-TNF cells;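 active = activation, meaning protection from cell death, of at least 50% relative to plate controls; inactive = activation below 50%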;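 also: necroptosis triggered by 40 ng/mL TNF-alpha added together with compound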
PKD1 kinase inh = blocks activity of human protein kinase D1 | inhibition, % (test concentration not listed) | 200,000 compounds, 0.056% hits | Q15139 | PKD1 kinase fluorescence polarization assay | AID 797; in the data active = inhibition above about 50%
* = called active by the depositor; . = no result shown.

SMILES	zVAD death inh	PERK inh	DTT redox prof	WT yeast gro inh	TNF necrop inh	PKD1 kinase inh
CC(C)(C)C1CCc2[nH]c3ccccc3c(=O)c2C1 (stereo not drawn)	2	0	-1	82*	-3	3
Cc1cccc(CSC(Nc2ccc(F)cc2)=C(C#N)C#N)c1	1	0	0	80*	-11	-6
O=S(=O)(/N=C(/Nc1ccc(F)cc1F)c1ccccc1)c1ccccc1	0	1	0	-19	1	-10
O=c1cc(N2CCCCC2)c(-c2ccccc2)nn1Cc1c(Cl)cccc1Cl	2	2	14	89*	0	-4
CC1CCN(c2nc(CN3CCCCC3)nc3scc(-c4ccccc4)c23)CC1	0	-1	-1	68*	2	6
CCOC(=O)c1c(C)[nH]c(C)c1C(=O)COC(=O)c1cc2ccccc2cc1O	0	0	0	74*	1	-9
O=C(COC(=O)c1ccc2ccccc2n1)NCc1ccccc1	0	2	-2	0	1	1
CC(C)(C)OC(=O)N1CCN(C(=O)Nc2ccc3c(c2)OCCO3)CC1	0	0	0	-6	0	-6
CCC1C(c2ccccc2)N(C)C(c2ccccc2)CC1(O)c1ccccc1 (stereo not drawn)	23	1	0	76*	2	-6
CC(C)(C)N(Cc1ccccc1)C(=O)c1ccc(Cl)cc1[N+](=O)[O-]	0	1	-1	4	1	-2
Cc1ccc(NC(=O)c2cc(-c3ccccc3)nn2-c2ccccc2)cc1	3	0	0	66*	2	-6
CC1=C(CC(=O)c2ccc(Cl)cc2)C(=O)c2ccccc2C1=O	1	2.9*	2	44	-5	-4
Cn1c([N+](=O)[O-])cnc1N1CCN(c2nncs2)C1=O	2	2	.	.	1	.
Cc1cccc(C(=O)c2cnc3ccccc3c2-c2ccccc2)c1	1	-1	1	62*	-2	2
Fc1ccc(-c2nc(-c3cccs3)[nH]c2-c2ccc(F)cc2)cc1	1	0	0	78*	4	-7
COc1ccc(-n2nnnc2S(=O)(=O)Cc2ccc(C(=O)O)cc2)cc1	0	0	-2	-4	-12	-3
COc1ccc(C)cc1NC(=O)c1ccccc1NS(=O)(=O)c1ccc(Cl)s1	0	1	-1	84*	-4	-6
COC(=O)c1ccc(NC(C)=O)cc1O	3	1	-2	3	0	0
Cc1ccc(S(=O)(=O)N2CCC(C(=O)O)CC2)cc1	6	2	0	-5	0	1
O=S(=O)(NC1CCCCC1Oc1ccccc1)c1ccc(Cl)cc1 (stereo not drawn)	0	0	-1	61*	0	-6
COc1cccc(CNC(=O)C(=O)NCC(c2ccco2)N2CCOCC2)c1 (stereo not drawn)	1	0	0	-12	0	-3
N#Cc1cnn(-c2cccc(Cl)c2)c1-n1cccc1	0	2	.	.	1	.
Cc1ccnc(NS(=O)(=O)c2cc(C(F)(F)F)ccc2Cl)c1	1	3.4*	.	.	1	.
COCCNC(=S)NN=C1CCCCCC1	-2	1	0	11	-1	-5
CCN1CCN(Cc2ccc(NC(=O)Nc3ccc(OC)cc3)cc2)CC1	77*	2	0	6	3	-8
O=S(=O)(Nc1ccc(-n2cccc2)cc1)c1ccc(Cl)c(Cl)c1	1	1	.	.	2	.
Cc1ccc(-c2nnc(-c3ccccc3)c(-c3ccccc3)n2)cc1	0	1	1	76*	-2	1
CC(=O)Nc1ccc(NC(=O)C2CCCN2/C=C/C(=O)C(F)(F)F)cc1 (stereo not drawn)	2	2	-1	-31	0	-3
S=c1[nH]nc(-c2ccc3ccccc3n2)n1-c1cc(Cl)cc(Cl)c1	1	0	0	60*	-2	1
CCN(Cc1ccccc1)c1ccc(/C=N/NC(=S)NC(C)C)cc1	2	1	0	69*	3	1

High-throughput results (PubChem)
